# Data: PubChem BioAssay (NCATS)
# Results filed as inconclusive are left out. Where a call stands in place of a potency, no number is given. The source made the active and inactive calls. The call rests on the fitted dose curve; in most records, active means well fitted cell-killing curve with a large enough effect; inconclusive means small, poorly fitted or top-dose-only effect, or effect the other way; inactive means flat fitted curve, though single readings scatter.
# Test system: Tov112D
# Test: Primary qHTS to identify gynecologic anti-cancer compounds using libraries of approved drugs and bioactive compounds (AID 1345084); further: nearly all actives have a fitted effect of over 55% in size
# Conditions: Gynecologic cancer cell panel viability, ATPlite luminescence, 48 h; series mostly up to 57.5 µM
# Outline: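 Cytotoxicity screen measuring ATP content by luciferase luminescence. Each compound is applied at five concentrations for 48 h at 37 C with 5% CO2.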
Compound,Potency,"activity change, negative = cytotoxicity"
CC1CCC2(C(=O)O)CCC3(C)C(=CCC4C5(C)C[C@@H](O)[C@@H](O)C(C)(CO)C5CCC43C)C2C1(C)O (stereo partly drawn),inactive,
C=C1CCC2[C@@](C)(C(=O)O)CCC[C@@]2(C)[C@@H]1CCc1ccoc1 (stereo partly drawn),inactive,
OCC1OC(Oc2cc(O)cc(/C=C/c3ccc(OC4OC(CO)C(O)C(O)C4O)cc3O)c2)C(O)C(O)C1O (stereo not drawn),inactive,
C/C=C(/C)C(=O)OC1C2OC2C2(CO2)C2C3OC(=O)C(C)C3CCC12C (stereo not drawn),inactive,
COc1cc(/C=C/C(=O)O[C@@H]2O[C@H](CO)[C@@H](O)[C@H](O)[C@H]2O)ccc1O,inactive,
C[C@]1(O)CC[C@@H]2C(C(=O)O)=CO[C@@H](O[C@@H]3O[C@H](COC(=O)/C=C/c4ccc(O)c(O)c4)[C@@H](O)[C@H](O)[C@H]3O)[C@@H]21,inactive,
C=C[C@H]1[C@H](O[C@@H]2O[C@H](CO)[C@@H](O)[C@H](O)[C@H]2O)OC=C2C(=O)N3Cc4c([nH]c5ccccc5c4=O)[C@@H]3C[C@H]21,inactive,
COc1cc(O)c2c(c1Cl)CC(C)OC2=O (stereo not drawn),inactive,
Cc1ncc(Cl)cc1NCc1ccc(C(=O)NC(CC2CCCC2)C(=O)NC2CC2)s1 (stereo not drawn),inactive,
COC(=O)C1=CO[C@@H](O[C@@H]2O[C@H](CO)[C@@H](O)[C@H](O)[C@H]2O)[C@@H]2[C@@H](C)[C@@H](O)C(O)[C@H]12 (stereo partly drawn),inactive,
Cc1occc1C(=O)n1ccnc1,inactive,
COc1cccc(CNc2ccc(S(=O)(=O)Nc3nc4ccccc4s3)cc2)c1O,inactive,
CC1(C)CC[C@]2(C(=O)O[C@@H]3O[C@H](CO[C@@H]4O[C@H](CO[C@@H]5O[C@H](CO)[C@H](O)[C@H](O)[C@H]5O)[C@@H](O)[C@H](O)[C@H]4O)[C@@H](O)[C@H](O[C@@H]4O[C@H](CO)[C@@H](O)[C@H](O)[C@H]4O)[C@H]3O)[C@H](O)C[C@]3(C)C(=CCC4[C@@]5(C)CC[C@H](O[C@@H]6OC[C@@H](O)[C@H](O)[C@H]6O)[C@@](C)(C(=O)O)C5CC[C@]43C)[C@@H]2C1 (stereo partly drawn),,3.01% [at 6.55 µM] (inactive)
COc1c(O[C@@H]2O[C@H](CO)[C@@H](O)[C@H](O)[C@H]2O)c(CCC(=O)O)cc2ccoc12,inactive,
CCOC(=O)CSc1nc2c(sc3ccccc32)c(=O)n1CCCN1CCCC1,inactive,
O=C(O)/C=C/c1ccc(O[C@@H]2O[C@H](CO)[C@@H](O)[C@H](O)[C@H]2O)cc1,inactive,
COCCN1CCC(C(=O)NO)(S(=O)(=O)c2ccc(Oc3ccc(OC(F)(F)F)cc3)cc2)CC1,inactive,

Compound,Potency,"activity change, negative = cytotoxicity"
CCCCOc1nc(N)c2c(n1)N(Cc1cccc(CN3CCCC3)c1)CC(=O)N2,inactive,
CC(C)C1(O)C=C2C(=O)CC3C(C)(C(=O)O)CCCC3(C)C2CC1 (stereo not drawn),inactive,
O=C(OC[C@H]1O[C@H](O[C@H]2CO[C@H](CO)[C@@H](O)[C@@H]2O)[C@H](O)[C@@H](O)[C@H]1O)c1ccccc1,inactive,
CC1CCCCCCCc2cc(O)cc(O)c2C(=O)O1 (stereo not drawn),inactive,
COC(=O)C1=CO[C@@H](O[C@@H]2O[C@H](CO)[C@@H](O)[C@H](O)[C@H]2O)[C@H]2[C@@H]1[C@H](O)[C@H](O)[C@]2(C)O,inactive,
CC(C)/C=C1/NC(=O)C(C(C)C)n2c1nc1c(O)cccc1c2=O (stereo not drawn),inactive,
CC1C2=CC(=O)OC2(O)CC2C1C(OC(=O)c1ccccc1)C(OC(=O)c1ccccc1)C1(O)C2(C)CCC(O)C1(C)C(=O)O (stereo not drawn),inactive,
O=C1NC(=O)/C(=C/c2cccc(C(F)(F)F)c2)S1,inactive,
C/C=C/C=C/C=C/C(=O)OC1C=C2C(O)OC(=O)[C@]2(O)[C@@]2(C)CCCC(C)(C)[C@H]12 (stereo partly drawn),inactive,
COc1cc2c(c(O)c1OC/C=C(\C)CC/C=C(/C)CCC=C(C)C)CN(C(CCC(=O)O)C(=O)O)C2=O (stereo not drawn),inactive,
CCCC(C(=O)O)c1c(C)nc2ccc(Cl)cc2c1-c1ccccc1 (stereo not drawn),inactive,
Cn1cc(-c2c[nH]c3ncnc(N4CCOCC4)c23)cn1,inactive,
CC1=C2C[C@@]3(C)C(CCC[C@@H]3C)C(O)C2(O)OC1=O (stereo partly drawn),inactive,
CCOc1ncc(S(=O)(=O)N2CCN(CC)CC2)cc1-c1nc2c(CC)n(CCOC)nc2c(=O)[nH]1,inactive,
COc1cc2nc(=NC(=O)c3cccnc3)n3c(c2cc1OC)NCC3,inactive,
CC1=CC[C@@]2(C)CC[C@@](O)(C(C)C)[C@@H]2[C@@H](O)C1,inactive,
